From PubChem BioAssay AID2025 (NMMLSC, 2009)
The whole screen tested about 330,000 compounds, of which about 980 (0.3%) were called active. What follows is part of a selection rich in actives, with near analogues and random picks from the rest. Unmarked numbers belong to inactive results.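 The calls were made as follows: active = percent response vs DMSO below 50%; inconclusive = fewer than 70 events counted for the yeast strain; inactive = the rest.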

Experiment: RPL19A-GFP expression modulators in yeast, primary screen, cell-based, S. cerevisiae, multiplex flow cytometry, MLPCN (AID 2025);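 also: median channel GFP fluorescence of the barcoded RPL19A-GFP strain; ratio of sample median GFP to plate DMSO average so 100% = DMSO; lower means less RPL19A-GFP as with rapamycin TOR inhibition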
Details: S. cerevisiae RPL19A-GFP strain, 3 h, at 10 µM, active compounds read low

Structure (SMILES)	percent response vs DMSO
COc1c(C)c2c(c(O)c1C/C=C(\C)CCC(=O)O)C(=O)OC2	39.1% [may fluoresce violet] (active)
COc1cccc(NC(=O)NCCN2CCCCC2)c1	96%
O=C(C[C@H]1C/C=C\C[C@@H](NC(=O)OCC2c3ccccc3-c3ccccc32)C(=O)O[C@@H](c2ccccc2)CNC1=O)N[C@H](CO)Cc1ccccc1	101%
Cc1cc2c(cc1C)N(Cc1ccccc1)C1=NCCCN12	101%
CCOC(=O)C1CCN(C(=O)CN2C(=O)c3cccnc3Oc3ccc(C)cc32)CC1	97.7%
O=C(CSc1ncccn1)NCCc1ccccc1	99.8%
O=c1c2c(nc3nc[nH]n13)CCC2	19.2% [may fluoresce violet] (active)
CCCN1CCN(C(=O)CCCNC(=O)c2ccc(Cl)cc2)CC1	98.3%
NNC(=O)C1CC(O)CN1S(=O)(=O)c1ccc(Cl)cc1 (stereo unspecified)	101%
Cc1ccc(N2CCN(S(=O)(=O)c3ccc(F)cc3)CC2)c(C)c1	94.2%
O=C1COc2ccc(S(=O)(=O)NCCc3ccc(Cl)cc3)cc2N1	103%
C=CCN(CC=C)S(=O)(=O)c1ccc(C(=O)Nc2nc3c(s2)CCc2ccccc2-3)cc1	103%
C/C(=N\NS(=O)(=O)c1ccccc1)c1c(O)cc(C)oc1=O	105%
O=C1CC(=O)Nc2cc(S(=O)(=O)N3CCN(c4cccc(C(F)(F)F)c4)CC3)ccc2N1	97.6%
O=C(C1CCCO1)N(c1ccc(F)cc1)C1C=CS(=O)(=O)C1 (stereo unspecified)	97.9%
O=C(c1ccccc1)N1CCN(c2ccc([N+](=O)[O-])c(NCc3ccco3)c2)CC1	98.5%
O=C(CNC(=O)c1ccccc1)Oc1ccc([N+](=O)[O-])cc1	103%
O=C(NNS(=O)(=O)Cc1ccccc1)c1ccc([N+](=O)[O-])cc1	44.4% [may fluoresce violet] (active)
Cc1ccc(OCCCCN2CCCCC2)c(Br)c1	96.8%
Cc1cccn2c(=O)c3cc(C(=O)NCC4CCCO4)c(=N)n(Cc4ccc(F)cc4)c3nc12 (stereo unspecified)	97.2%
CC(=O)C12CC(C)=C(C)CC1CC1C3CCC4=CC(=O)CCC4(C)C3CCC12C (stereo unspecified)	99.3%
CCOc1ncccc1C(=O)OCC(=O)NC1CC1	99.9%

Structure (SMILES)	percent response vs DMSO
CC(=O)O[C@]1(C(C)=O)CC[C@H]2[C@@H]3C=C(C)C4=CC(=O)CC[C@]4(C)[C@H]3CC[C@@]21C	33% [may fluoresce violet] (active)
Cc1nc2ccccc2c(=O)n1NC(=O)c1ccccc1	100%
CCCCNC(=O)c1cn(CC)c2cc(N3CCN(C(=O)c4ccco4)CC3)c(F)cc2c1=O	95.5%
COc1cc(OC)c(C(=O)OCC(=O)N2CC(=O)Nc3ccccc32)cc1OC	93.3%
O=C(CCNC(=O)c1ccc(Br)cc1)NCCCc1ccccc1	101%
COc1ccc(Cn2c(C)c(C)c(C#N)c2NC(=O)Nc2ccc(F)cc2)cc1	97.2%
O=C(Nc1cc2c3c(c1)CC(=O)N3CCC2)c1ccccc1F	43.6% [may fluoresce violet] (active)
CCOC(=O)N1CCC(N(CCOC)C(=O)Nc2ccc(C)c(C)c2)CC1	89.6%
CCCS(=O)(=O)N1CCCC(C(=O)NCCN2CCCCC2C)C1 (stereo unspecified)	104%
O=C(Cc1c(F)cccc1Cl)Nc1ccc(-n2cnnn2)cc1	94.7%
CSc1cccc(NC(=O)C2CCCN2S(=O)(=O)c2ccc3c(c2)CCC(=O)N3)c1 (stereo unspecified)	100%
Cc1ccc(C2SCC(=O)N2c2ccccc2)cc1 (stereo unspecified)	103%
O=C(CS(=O)(=O)c1cn(Cc2cccc(F)c2)c2ccccc12)N1CCCCC1	43% [may fluoresce violet] (active)
CCC(c1nnnn1Cc1ccco1)N(CCc1ccccc1)Cc1cc2cccc(C)c2[nH]c1=O (stereo unspecified)	100%
Cc1cc(=O)oc2c(C)c(OCC(=O)NCCN3CCOCC3)ccc12	97.4%
Clc1c(OCCCn2ccnc2)ccc2ccccc12	99.7%
Cc1ccccc1S(=O)(=O)Cc1ccc(C(=O)NCCN2CCCCC2C)o1 (stereo unspecified)	34.3% [may fluoresce violet] (active)
Cc1ccc(C(=O)Nc2c(C#N)c(C)c(C)n2Cc2ccccc2)cc1	43.3% [may fluoresce violet] (active)
COc1ccc(N(CCC#N)S(=O)(=O)c2ccc(Cl)cc2)cc1	99.2%
O=C(c1cccc(Cl)c1)N1CCN(Cc2ccccc2)CC1	103%
OCc1nc(CO)n(Cc2ccccc2)n1	34.3% [may fluoresce violet] (active)
CCOC(=O)C1CCCCN1Cc1ccc(OC)c(OC)c1OC (stereo unspecified)	94.8%

Structure (SMILES)	percent response vs DMSO
Cc1nc2c(ncn2-c2ccccc2)c(=O)n1NC(=O)CN1CCCC1	27.7% [may fluoresce violet] (active)
O=C(COc1ccc(-n2cnnn2)cc1)Nc1ccccc1Cl	33.1% [may fluoresce violet] (active)
CNC[C@H](CC1CCCCC1)NC[C@H](NCCC1CCCC1)[C@H](C)O	93.9%
O=C(COc1cc2oc(=O)c3c(c2cc1Cl)CCC3)NCCCN1CCOCC1	112%
CCNS(=O)(=O)c1ccc(NC(=O)c2cncc(Br)c2)cc1	96.5%
Oc1ccc2ccc3cccc[n+]3c2c1	100%
COc1ccccc1OCCNc1cc(N2CCOCC2)ccc1[N+](=O)[O-]	99.1%
CC(C)=CCCC1(C)C=Cc2c(ccc3c2[nH]c2cc(O)c(C)cc23)O1 (stereo unspecified)	97.2%
CC(C)COP(=O)(c1ccc(N(C)C)cc1)C(Nc1ccccc1)c1cccnc1 (stereo unspecified)	100%
CC(=O)Nc1ccc(NC(=O)CC2CCCC2)cc1	42.2% [may fluoresce violet] (active)
Cc1cc(C)cc(N(CC(=O)NC2CCCC2)C(=O)CCC(=O)Nc2nccs2)c1	103%
CN1CCN(C2Cc3ccc(Cl)cc3Sc3ccc(F)cc32)CC1 (stereo unspecified)	100%
CCCc1noc2c1/C(=N\O)CCC2	98.8%
Cc1c(NC(=O)Nc2cccc([N+](=O)[O-])c2)c(=O)n(-c2ccccc2)n1C	102%
Cc1noc(C)c1S(=O)(=O)NCCc1ccc(S(N)(=O)=O)cc1	95.7%
COc1ccc(C2=Nn3c(nnc3-c3ccccc3OC)SC2)cc1OC1CCCC1	92.8%
O=c1c2c(nc3cc(-c4cccc(Cl)c4)[nH]n13)CCCC2	99.2%
CC(=O)Nc1ccc(NC(=O)CS(=O)(=O)c2cn(CC(=O)N3CCCCC3)c3ccccc23)cc1	97.7%
O=C(CN1CCCC1)N1CCN(c2ccccc2)CC1	90.5%
CCCc1nn2c(=O)cc(CSCC(=O)Nc3cccc(C)c3)nc2s1	98%
O=C(CS(=O)(=O)c1ccc(C(F)(F)F)cn1)NNC(=O)c1ccccc1	99.4%
C=CC[C@H](CC(=O)N(CCO)Cc1ccccc1)C(=O)N[C@@H](COC(=O)[C@@H](CC=C)Cc1ccc(F)cc1)Cc1ccccc1	96%

Structure (SMILES)	percent response vs DMSO
COc1ccccc1-n1nnnc1S(=O)(=O)Cc1ccc(Cl)cc1	102%
CC(C)(C)OC(=O)c1c(N)n(CCCN2CCCC2=O)c2nc3ccccc3nc12	90%
COc1ccc(C(=O)NC(Cc2ccc(OC(=O)c3ccc(OC)cc3)cc2)C(=O)O)cc1 (stereo unspecified)	96.9%
COc1ccc(NC(=O)c2cccc(Cl)c2)c[n+]1[O-]	106%
CCOC(=O)c1c(CN(C)C)n(-c2ccccc2)c2cc(Br)c(O)cc12	98%
O=C(NCc1ccncc1)C1CCN(C(=O)c2cccc(Cl)c2)CC1	42.1% [may fluoresce violet] (active)
O=C(CCS(=O)(=O)c1cccc2nonc12)NCCc1ccccc1Cl	104%
Cc1ccc(SCC2=NNC(=O)C2)cc1	38.4% [may fluoresce violet] (active)
CC1(c2ccc3ccccc3c2)NC(=O)NC1=O (stereo unspecified)	105%
CC(=O)Nc1ccccc1C(=O)C(=O)Nc1ccc(F)cc1	105%
CCOc1cc(N2CCOCC2)c(OCC)cc1NC(=O)COc1cccc(Cl)c1	101%
COc1ccccc1CN1CCN(Cc2cc(OC)c(OC)cc2OC)CC1	106%
COc1ccccc1CN1CCCC(N2CCN(c3ccc(F)cc3)CC2)C1 (stereo unspecified)	30.8% [may fluoresce violet] (active)
CCOC(=O)C1Nc2ccc(C(F)(F)F)cc2C2C=CCC12 (stereo unspecified)	93.3%
COc1ccc(CC(NC(C)=O)C(=O)NC2CCN(C(=O)c3ccc(OC)c(OC)c3)CC2)cc1OC (stereo unspecified)	93.8%
O=C(CCc1ccc(S(=O)(=O)N2CCOCC2)cc1)NN=C1CCCCCCC1	101%
O=C(CC(NS(=O)(=O)c1ccc(Cl)cc1)c1ccco1)NC1CCCC1 (stereo unspecified)	96.4%
O=C(COc1ccccc1)Nc1cc2c3c(c1)CC(=O)N3CCC2	101%
Cc1cccc(NC(=O)c2cccc(C(=O)Nc3cccc(C)c3C)n2)c1C	49.4% [may fluoresce violet] (active)
Cc1nccn1CC(=O)N/N=C/c1ccc(O)c(O)c1	103%
